In PubChem BioAssay (Tox21):
A number with no mark means an inactive call. Records with an inconclusive call do not appear. A call without a number means that no potency is given here. The source made the active and inactive calls. Unless noted, calls follow the shape of the dose curve; as a rule, active = well fitted curve in the direction sought with a large enough effect in the repeat runs; inconclusive = weak or mixed curves; inactive = no such curve, though single readings can be large; an effect the other way counts as inactive or inconclusive.

Assays:
[1] = qHTS assay to identify small molecule antagonists of the progesterone receptor (PR) signaling pathway - cell viability counter screen (AID 1346798); also: series mostly up to about 92 µM; nearly all actives have a fitted effect of over 50% in size
Method in brief: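 Counter screen for cytotoxicity: viability of PR-UAS-bla HEK293T cells was measured with CellTiter-Glo luminescence following 16 hr compound exposure in the presence of R5020.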

[2] = qHTS assay to identify small molecule agonists of the progesterone receptor (PR) signaling pathway - cell viability counter screen (AID 1346799; calls by dose curve; also: nearly all actives have a fitted effect of over 45% in size)
Method in brief: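 Cells (PR-UAS-bla HEK293T) are plated at 3,000/well in 2% charcoal-stripped FBS medium, rested 6 hr, dosed and incubated 16 hr at 37C. CellTiter-Glo is then added and luminescence measured after 30 min at room temperature.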

[3] = qHTS assay to identify small molecule antagonists of the TGF-beta/Smad signaling pathway - cell viability counter screen (AID 1346824); also: nearly all actives have a fitted effect of over 50% in size
Method in brief: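 SBE-bla HEK 293T cells, incubated overnight, then compound plus 0.25 ng/mL TGF-beta1 (stock added) for 5 hr at 37 C. Viability was read in the same wells by CellTiter-Glo luminescence after 30 min at room temperature.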

[4] = qHTS assay to identify small molecule agonists of the TGF-beta/Smad signaling pathway - cell viability counter screen (AID 1346829); also: top concentration of the series differs between compounds; nearly all actives have a fitted effect of over 45% in size
Method in brief: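 Cytotoxicity counter screen: CellTiter-Glo luminescence (30 min, room temperature) measured in the SBE-bla HEK 293T reporter wells after 5 hr compound treatment at 37 C and the 2 hr substrate step.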

[5] = qHTS assay to identify small molecule agonists of the TGF-beta/Smad signaling pathway (AID 1346859; active = well fitted activation curve with a large enough effect in the signal ratio in the repeat runs, not every such curve was filed as active; the % refers to the signal ratio; also: series mostly up to about 77 µM)
Method in brief: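 Reporter line: HEK 293T with stably integrated SBE-controlled beta-lactamase. Compound exposure lasts 5 hr at 37 C and 5% CO2; substrate loading follows for 2 hr at room temperature, with emission read at 460 and 530 nm.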

[6] = biological target: Thyrotropin-releasing hormone receptor (Homo sapiens) (UniProt P34981); experiment: qHTS assay to identify small molecule antagonists of the thyrotropin-releasing hormone receptor (TRHR) signaling pathway (AID 1346877; active = well fitted inhibition curve with a large enough effect in the repeat runs, not every such curve was filed as active; also: series mostly up to about 51 µM)
Sequence of Thyrotropin-releasing hormone receptor (Homo sapiens) (P34981 whole entry, looked up): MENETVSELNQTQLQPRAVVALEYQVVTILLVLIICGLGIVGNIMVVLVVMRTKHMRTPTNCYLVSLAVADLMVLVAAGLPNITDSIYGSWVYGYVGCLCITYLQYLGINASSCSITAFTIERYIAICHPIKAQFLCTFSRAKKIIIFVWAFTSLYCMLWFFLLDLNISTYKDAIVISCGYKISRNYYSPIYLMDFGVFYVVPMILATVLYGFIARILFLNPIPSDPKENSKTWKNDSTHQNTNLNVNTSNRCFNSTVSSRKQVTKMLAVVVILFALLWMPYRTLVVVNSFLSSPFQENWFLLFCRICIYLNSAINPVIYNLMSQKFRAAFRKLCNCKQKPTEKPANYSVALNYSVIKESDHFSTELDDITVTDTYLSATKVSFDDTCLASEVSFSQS
Method in brief: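 In this cell-based calcium flux format, HEK293 cells expressing TRHR received test compound for 5 min before the agonist TRH (1 nM final). Dye loading lasted 2 h at 37 °C.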

[7] = biological target: Thyrotropin-releasing hormone receptor (Homo sapiens) (UniProt P34981); experiment: qHTS assay to identify small molecule agonists of the thyrotropin-releasing hormone receptor (TRHR) signaling pathway (AID 1346891; calls by dose curve; also: series mostly up to about 58 µM)
Method in brief: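 Cells: TRHR-Hek293, seeded and incubated 18 h. Dye loading: 2 h at 37 °C. Compound added from DMSO stock by pin tool. Read-out: kinetic calcium fluorescence over 3 min.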

[8] = Human pregnane X receptor (PXR) small molecule agonists, qHTS cell viability counter screen (AID 1346977); also: nearly all actives have a fitted effect of over 50% in size
Method in brief: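 Cytotoxicity counter screen run in the same wells as the PXR luciferase assay, using PXR-Luc HepG2 cells in charcoal-stripped serum medium. Viability: CellTiter-Fluor fluorescence after 24hr compound treatment.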

[9] = Caspase-3/7 induction in HepG2 cells by small molecules, qHTS assay (AID 1346978); also: nearly all actives have a fitted effect of over 15% in size
Method in brief: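 Wild-type HepG2 cells, 2,000/well, settled 5 hr at 37 C and 5% CO2, then compound-treated for 17 hr; caspase-3/7 activity read by luminescent Caspase-Glo 3/7 after 30 min at room temperature.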

[10] = Caspase-3/7 induction in CHO-K1 cells by small molecules, qHTS cell viability counter screen (AID 1346979); also: nearly all actives have a fitted effect of over 35% in size
Method in brief: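 Cytotoxicity counter screen run in parallel with the caspase-3/7 assay: CHO-K1 cells, 16hr compound treatment at 37C, then CellTiter-Fluor for 1hr before fluorescence reading.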

[11] = Caspase-3/7 induction in CHO-K1 cells by small molecules, qHTS assay (AID 1346980); also: nearly all actives have a fitted effect of over 15% in size
Method in brief: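 Wild-type CHO-K1 cells exposed to compounds for 17hr at 37 C, 5% CO2. Caspase-3/7 activity then measured by Caspase-Glo 3/7 luminescence after 30min at room temperature.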

[12] = Caspase-3/7 induction in HepG2 cells by small molecules, qHTS cell viability counter screen (AID 1346981); also: series mostly up to about 92 µM; nearly all actives have a fitted effect of over 30% in size
Method in brief: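 Counter screen for cytotoxicity: HepG2 exposed 16 hr to compounds, then CellTiter-Fluor viability signal (fluorescence, 1 hr reagent incubation).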

[13] = biological target: Nuclear receptor subfamily 1 group I member 2 (Homo sapiens) (UniProt O75469); experiment: Human pregnane X receptor (PXR) small molecule agonists, qHTS assay (AID 1346982); also: nearly all actives have a fitted effect of over 35% in size; also: potency is read from the fitted curve at half-maximal effect
Sequence of Nuclear receptor subfamily 1 group I member 2 (Homo sapiens) (O75469 whole entry, looked up): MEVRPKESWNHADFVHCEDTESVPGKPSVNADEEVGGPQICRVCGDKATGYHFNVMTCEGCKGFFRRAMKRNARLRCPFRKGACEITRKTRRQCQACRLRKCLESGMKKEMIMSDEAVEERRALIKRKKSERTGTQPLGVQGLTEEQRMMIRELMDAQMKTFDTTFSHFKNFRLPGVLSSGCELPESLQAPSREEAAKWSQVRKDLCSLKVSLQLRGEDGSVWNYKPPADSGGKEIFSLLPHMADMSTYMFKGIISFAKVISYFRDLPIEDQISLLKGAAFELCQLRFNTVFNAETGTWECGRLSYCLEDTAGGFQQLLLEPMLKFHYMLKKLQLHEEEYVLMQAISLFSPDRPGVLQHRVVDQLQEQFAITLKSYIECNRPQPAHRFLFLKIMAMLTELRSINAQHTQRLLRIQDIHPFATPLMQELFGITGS
Method in brief: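 Luminescence (ONE-Glo, 30 min RT) after 24 hr compound exposure of PXR-Luc HepG2 cells; cells rested 5 hr post-plating in 5% charcoal-stripped FBS medium.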

[14] = biological target: Cytochrome P450 2D6 (Homo sapiens) (UniProt P10635); experiment: Cytochrome P450 Family 2 Subfamily D Member 6 (CYP2D6) small molecule antagonists: luciferase reporter qHTS assay (AID 1671196); also: nearly all actives have a fitted effect of over 50% in size; also: potency is read from the fitted curve at half-maximal effect
Sequence of Cytochrome P450 2D6 (Homo sapiens) (P10635 whole entry, looked up): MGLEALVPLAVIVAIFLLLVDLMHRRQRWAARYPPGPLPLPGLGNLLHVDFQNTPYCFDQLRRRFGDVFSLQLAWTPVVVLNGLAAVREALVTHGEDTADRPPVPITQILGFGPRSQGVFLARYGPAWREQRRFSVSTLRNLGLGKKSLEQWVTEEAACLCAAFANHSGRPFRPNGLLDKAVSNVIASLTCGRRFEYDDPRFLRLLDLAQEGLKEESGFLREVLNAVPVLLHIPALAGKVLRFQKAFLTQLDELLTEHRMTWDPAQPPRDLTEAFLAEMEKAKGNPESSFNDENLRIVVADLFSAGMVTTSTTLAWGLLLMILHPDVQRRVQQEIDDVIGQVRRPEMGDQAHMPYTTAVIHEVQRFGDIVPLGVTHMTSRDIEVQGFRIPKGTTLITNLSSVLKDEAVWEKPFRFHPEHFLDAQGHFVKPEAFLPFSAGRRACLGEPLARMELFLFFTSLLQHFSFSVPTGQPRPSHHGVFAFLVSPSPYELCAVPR
Method in brief: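 Inhibition of CYP2D6 was gauged by loss of luminescence, since light produced tracks the luciferin generated from a proluciferin substrate. A 10 min room-temperature preincubation preceded 1 h NADPH-supported turnover.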

[15] = biological target: Cytochrome P450 2C9 (Homo sapiens) (UniProt P11712); experiment: Cytochrome P450 Family 2 Subfamily C Member 9 (CYP2C9) small molecule antagonists: luciferase reporter qHTS assay (AID 1671198); also: nearly all actives have a fitted effect of over 50% in size; also: potency is read from the fitted curve at half-maximal effect
Sequence of Cytochrome P450 2C9 (Homo sapiens) (P11712 whole entry, looked up): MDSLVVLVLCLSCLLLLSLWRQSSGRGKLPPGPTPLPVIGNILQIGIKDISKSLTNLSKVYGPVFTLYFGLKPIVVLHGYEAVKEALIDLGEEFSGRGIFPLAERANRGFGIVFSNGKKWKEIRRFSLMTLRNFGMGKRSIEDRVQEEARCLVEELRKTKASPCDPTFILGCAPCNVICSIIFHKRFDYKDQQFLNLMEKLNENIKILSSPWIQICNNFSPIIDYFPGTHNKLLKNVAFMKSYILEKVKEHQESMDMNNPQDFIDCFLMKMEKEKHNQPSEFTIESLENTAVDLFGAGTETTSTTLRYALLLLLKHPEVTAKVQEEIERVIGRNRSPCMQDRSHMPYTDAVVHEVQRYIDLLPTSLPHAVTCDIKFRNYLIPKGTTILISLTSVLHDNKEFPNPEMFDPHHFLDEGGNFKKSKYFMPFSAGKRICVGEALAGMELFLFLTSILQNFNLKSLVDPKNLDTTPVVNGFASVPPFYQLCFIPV
Method in brief: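 P450-Glo proluciferin substrate with CYP2C9 enzyme; 10 min RT preincubation, then NADPH regeneration 1 h at 37C; luciferin detection reagent 20 min RT, luminescence in relative luminescence units.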

[16] = biological target: Cytochrome P450 1A2 (Homo sapiens) (UniProt P05177); experiment: Cytochrome P450 Family 1 Subfamily A Member 2 (CYP1A2) small molecule antagonists: luciferase reporter qHTS assay (AID 1671199); also: nearly all actives have a fitted effect of over 50% in size; also: potency is read from the fitted curve at half-maximal effect
Sequence of Cytochrome P450 1A2 (Homo sapiens) (P05177 whole entry, looked up): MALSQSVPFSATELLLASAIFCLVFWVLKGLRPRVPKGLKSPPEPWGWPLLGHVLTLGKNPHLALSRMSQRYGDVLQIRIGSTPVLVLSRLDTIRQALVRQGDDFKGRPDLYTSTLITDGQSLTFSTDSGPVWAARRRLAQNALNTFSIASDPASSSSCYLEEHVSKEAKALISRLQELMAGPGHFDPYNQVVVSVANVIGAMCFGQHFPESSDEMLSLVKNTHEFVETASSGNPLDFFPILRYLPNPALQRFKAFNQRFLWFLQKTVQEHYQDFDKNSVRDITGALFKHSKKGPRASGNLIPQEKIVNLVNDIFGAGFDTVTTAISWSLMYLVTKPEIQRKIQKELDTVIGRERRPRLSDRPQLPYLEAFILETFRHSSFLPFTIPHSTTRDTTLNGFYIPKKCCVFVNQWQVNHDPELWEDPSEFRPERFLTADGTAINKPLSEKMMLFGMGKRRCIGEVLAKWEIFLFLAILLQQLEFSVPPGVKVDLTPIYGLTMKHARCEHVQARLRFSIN
Method in brief: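 Signal from luciferin formed by CYP1A2 from a proluciferin substrate is read as luminescence, expressed in relative luminescence units. Compounds sit with enzyme 10 min, NADPH-driven reaction runs 1 h, all at room temperature.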

[17] = biological target: Cytochrome P450 2C19 (Homo sapiens) (UniProt P33261); experiment: Cytochrome P450 Family 2 Subfamily C Member 19 (CYP2C19) small molecule antagonists: luciferase reporter qHTS assay (AID 1671197); also: nearly all actives have a fitted effect of over 65% in size; also: potency is read from the fitted curve at half-maximal effect
Sequence of Cytochrome P450 2C19 (Homo sapiens) (P33261 whole entry, looked up): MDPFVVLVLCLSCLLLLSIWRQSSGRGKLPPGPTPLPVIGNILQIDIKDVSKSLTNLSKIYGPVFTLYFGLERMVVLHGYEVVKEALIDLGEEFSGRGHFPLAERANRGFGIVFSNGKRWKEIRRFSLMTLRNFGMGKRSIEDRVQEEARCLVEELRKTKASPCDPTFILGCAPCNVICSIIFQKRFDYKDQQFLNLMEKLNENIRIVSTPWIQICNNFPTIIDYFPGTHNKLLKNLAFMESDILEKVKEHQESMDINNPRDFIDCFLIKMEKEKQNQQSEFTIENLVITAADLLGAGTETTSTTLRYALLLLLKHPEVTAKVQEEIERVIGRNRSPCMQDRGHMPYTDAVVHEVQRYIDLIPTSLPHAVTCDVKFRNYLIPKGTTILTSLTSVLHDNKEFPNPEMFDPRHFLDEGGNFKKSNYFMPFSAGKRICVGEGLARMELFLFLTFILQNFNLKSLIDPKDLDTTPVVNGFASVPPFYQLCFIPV
Method in brief: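 Luminescent readout of CYP2C19 activity: luciferin product detected 20 min after adding detection reagent. Before that, compound and enzyme-substrate mix preincubated 10 min at room temperature; NADPH-regenerating system started a 1 h, 37C reaction. Ketoconazole as positive control.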

[18] = biological target: Nuclear receptor subfamily 1 group I member 2 (Homo sapiens) (UniProt O75469); experiment: CYP3A4 induction through human pregnane X receptor (PXR) by small molecules, qHTS assay (AID 1346984); also: nearly all actives have a fitted effect of over 40% in size
Method in brief: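 DPX-2 reporter cells; 24h cpd, 37C; Luciferin-IPA 3uM final x3h; One-Glo 30 min RT; lumi read.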

[19] = biological target: Nuclear receptor subfamily 1 group I member 2 (Homo sapiens) (UniProt O75469); experiment: Human pregnane X receptor (PXR) activation by small molecules, qHTS assay (AID 1346985); also: nearly all actives have a fitted effect of over 40% in size
Method in brief: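 DPX-2 cells (HepG2 co-transfected with a PXR response element and a CYP3A4-promoter luciferase construct) were seeded at 2,000 per well, rested 5 hr at 37C, then exposed to DMSO-dissolved compounds for 24 hr. Activation was read as luciferase luminescence.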

SMILES | Potency [1] | Potency [2] | Potency [3] | Potency [4] | Potency [5] | Potency [6] | Potency [7] | Potency [8] | Potency [9] | Potency [10] | Potency [11] | Potency [12] | Potency [13] | Potency [14] | Potency [15] | Potency [16] | Potency [17] | Potency [18] | Potency [19]
CC[N+](CC)(CC)Cc1ccccc1 | inactive | inactive | inactive | inactive | inactive | inactive | inactive | inactive | inactive | inactive | inactive | inactive | inactive | 35.6 µM (active) | inactive | inactive | – | – | –
Clc1cccnc1 | inactive | inactive | inactive | inactive | inactive | inactive | inactive | – | inactive | inactive | inactive | inactive | inactive | inactive | inactive | 35.6 µM (active) | inactive | – | –
CCCCCCCC/C=C\CCCCCCCC(=O)OCCOC(=O)CCCCCCC/C=C\CCCCCCCC | inactive | inactive | inactive | inactive | inactive | – | – | inactive | inactive | inactive | inactive | inactive | 71.2 µM (active) | 46.5 µM (active) | 14.7 µM (active) | 52.2 µM (active) | 46.5 µM (active) | – | –
CCOC(=O)COc1ccc(C)cc1 | inactive | inactive | inactive | inactive | inactive | inactive | inactive | inactive | – | inactive | inactive | inactive | inactive | inactive | – | 39.9 µM (active) | inactive | – | –
CC(C)C(=O)OCc1ccccc1 | inactive | inactive | inactive | inactive | inactive | – | – | inactive | inactive | inactive | inactive | inactive | inactive | inactive | inactive | inactive | inactive | – | –
c1cc[nH]c1 | inactive | inactive | inactive | inactive | inactive | inactive | – | inactive | inactive | inactive | inactive | inactive | inactive | inactive | – | inactive | – | – | –
COC(=O)CC#N | inactive | inactive | inactive | inactive | inactive | inactive | inactive | – | inactive | inactive | inactive | – | inactive | – | inactive | – | – | – | –
C=CC(C)(CCC=C(C)C)OC(=O)/C=C/c1ccccc1 (centres undefined) | inactive | inactive | inactive | inactive | inactive | inactive | inactive | – | inactive | inactive | inactive | inactive | 61.1 µM (active) | inactive | 6.33 µM (active) | 31.7 µM (active) | 6.33 µM (active) | – | –
CCN(CC)CCSC(=O)C(c1ccccc1)c1ccccc1 | inactive | inactive | inactive | inactive | inactive | inactive | – | – | inactive | – | inactive | inactive | – | 4.9 µM (active) | 17.4 µM (active) | 15.5 µM (active) | 6.92 µM (active) | inactive | inactive
